Source: PubChem (several laboratories)
Sampled rows, rich in hits. Any-hit rate of the full collection: about 3.6%.
EBV LMP1 NFkB: EBV LMP1-driven NF-kappaB luciferase reporter inhibitors, primary screen, cell-based, luminescence, single point. LMP1-induced NF-kappaB luciferase reporter cells. inhibition, % at 12.5 µM. actives 0.69% (n = 350,000); in the data active = inhibition above about 41%; inconclusive = no clear call, values can overlap the other calls;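 also: 0% = neutral control wells and 100% = reference inhibitor control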
HSF-1 act: HSF-1 activators, primary screen, NIH3T3-HGL cells, MG132 stress, luminescence, single point; activation, % at 9 µM; actives 1.7% (n = 300,000); NIH3T3-HGL HSF-1 luciferase reporter, 8 h; 100% = twice DMSO control signal;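 active = mean replicate activation of at least 50% with a set share of replicates each reaching 50%; inconclusive = only one of those two conditions met; inactive = mean below 50% and too few replicates reaching it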;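 also: 0% = median of the neutral control wells and 100% = twice that signal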
HSF1 inhib: HSF1 inhibitors in luciferase reporter cells, primary screen, cell-based, NIH3T3, luminescence. NIH3T3-HGL HSE-luciferase, MG132-induced, luminescence 8 h; stronger effect = lower value. activity change, negative = inhibition, % at 7.5 µM (by protocol). actives 0.77% (n = 300,000);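 active = more than half of replicate wells show activity change below -50%, luminescence cut by over half; inconclusive = some wells, but at most half, below -50%; inactive = no replicate well below -50%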;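 also: luciferase reports HSF-1 transcriptional activity via heat shock element; 0% = median of DMSO wells and -100% = zero luminescence signal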
TROY NFkB inh: inhibitors of TROY-driven NF-kB signaling, primary screen, Q293 LMP1-TROYcd cells, NF-kB luciferase, uHTS. AID 1347056, 2019. inhibition, % at 10 µM. actives 0.98% (n = 360,000). Q293 LMP1-TROYcd NF-kB luciferase reporter, 4 h;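 active = compounds whose plate-normalised and pattern-corrected inhibition of the luciferase reporter signal at the single screening dose is 50% or more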
LGR2 antag: inhibitors of bursicon-induced LGR2 CRE-luciferase signal, primary screen, cell-based, HEK293, CRE-luciferase reporter, bursicon stimulation; Drosophila bursicon receptor LGR2 (rickets); inhibition, % at 9.99 µM; actives 0.35% (n = 380,000); bursicon-stimulated, 4 h;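 active = drop in luminescence signal, shown as inhibition above about 50% in the replicate tests, limit read from the data, passing the limit was not always enough; inconclusive = probably only some replicates passing the limit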;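 also: agonist challenge used bursicon conditioned medium at about half maximal strength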
TWEAK-Fn14 inh: inhibitors of TWEAK-Fn14 signaling, primary screen, luciferase reporter cells, uHTS | TWEAK-stimulated Fn14 reporter cells, luciferase luminescence, 8 h | inhibition, % at 10 µM | actives 2% (n = 360,000) | AID 1159606, 2016; in the data active = inhibition above about 50%
The depositor's hits bear a star; ? = inconclusive; nt = no result shown; ! = not confirmed by another sample.

SMILES	EBV LMP1 NFkB	HSF-1 act	HSF1 inhib	TROY NFkB inh	LGR2 antag	TWEAK-Fn14 inh
Cc1noc(C)c1NC(=O)Nc1ccc2c(c1)C(=O)N([C@H](C)CO)C[C@H](C)[C@H](CN(C)C(=O)NC(C)C)OCCCC[C@@H](C)O2	nt	nt	nt	nt	-19.2	nt
O=C(C1CCCC1)N1C[C@@H]2[C@H](c3ccccc31)[C@@H](CO)N2C(=O)Nc1cccc(F)c1	nt	nt	nt	nt	2.2	nt
O=C(NCCC1=CCCCC1)c1ccc(=O)oc1	-6.2	17.1	-1.1	2.1	nt	-20.6
COC(=O)c1ccc(/C=C/C(=O)c2cccc(OC)c2)cc1	3.3	17.4	1.1	-53.9	-17.2	-6.2
CCc1ccc(C2=NN(C(C)=O)C(c3ccco3)C2)cc1 (stereo unspecified)	-46.5	73.9*	33.2	-36.2	-131.1	-25.7
O=C1NC(=O)C2(CCc3ccccc32)N1 (stereo unspecified)	6.0	-81.6	-77.2*	nt	nt	14.9
CCn1c(SCC(=O)NC(=O)NCc2ccco2)nnc1-c1cccs1	-17.2	1.2	-0.7	13.9	nt	11.7
C[C@H](NC(=O)C[C@@H]1CC[C@@H]2[C@H](COC[C@H](O)CN2C(=O)Nc2cc(Cl)cc(Cl)c2)O1)c1ccccc1	nt	nt	nt	nt	19.5	nt
CC(=O)Nc1ccc(SCC(=O)N2CCN(S(=O)(=O)c3ccccc3)CC2)cc1	12.0	-64.6	-57.2*	-0.6	7.3	11.8
COCC#Cc1cnc2c(c1)C(=O)N([C@H](C)CO)C[C@H](C)[C@H](CN(C)C(=O)c1ccc(F)cc1)O2	nt	nt	nt	nt	21.4	nt
CCC(=O)N1CC2(C1)[C@@H](c1ccc(-c3ccc(F)cc3)cc1)[C@@H](CO)N2S(C)(=O)=O	nt	nt	nt	nt	0.5	nt
COP(=O)(OC)c1ccc(NCc2cc(O)ccc2O)cc1	-1.5	nt	nt	5.5	-24.5	10.1
COc1cc(/C=C2\SC(=O)N(c3cccc(Cl)c3)C2=O)cc([N+](=O)[O-])c1O	-0.9	nt	nt	16.6	4.1	32.8
Cc1c([N+](=O)[O-])cnc(Sc2ccccc2)c1[N+](=O)[O-]	-2.8	5.7	-3.8	63.5*	?	84.2*
COC(=O)c1cnc(SCC(=O)c2ccccc2)n1C	-11.0	41.5	22.5	-5.3	-25.0	31.6
COc1ccc(-c2cn[nH]c2-c2ccc(O)cc2O)cc1	14.5	-35.7	-34.5	45.5	16.5	73.8*
CN(C)/N=C/C=C1\CC/C(=C\c2ccc(Br)cc2)C1=O	-22.4	-0.3	-0.6	-16.4	nt	1.0
Cc1noc(C)c1NC(=O)N(C)C[C@@H]1Oc2ccc(NS(=O)(=O)c3ccccc3)cc2CC(=O)N([C@@H](C)CO)C[C@@H]1C	nt	nt	nt	nt	8.9	nt
C[C@@H]1C2CC(C/C2=N\NC(=O)c2ccncc2)C1(C)C (stereo partly specified)	71.8*	19.7	-3.9	-14.4	13.9	1.6
O=c1c(Br)c(N2CCCC2)cnn1-c1ccccc1	-22.2	26.7	8.4	-28.2	-21.7	6.7
COc1ccc2nc(SCc3cccc(C)c3)nc(C)c2c1	-19.7	94.8*	48.2	-43.2	-84.9	-1.5
Cc1ccc(OCc2ccc(C#N)cc2)c(C(=O)c2cc(C#N)c(=O)n(C3CC3)c2)c1	-4.8	53.1*	5.7	-2.1	-14.6	9.6
C=CCN1C(=O)N/C(=C/c2ccc(N3CCOCC3)o2)C1=O	nt	-21.2	?	nt	3.0	nt
O=C(CN1CCN(c2ccccc2)CC1)NCc1ccc(F)cc1	1.8	-61.9	-55.8*	4.3	5.9	3.8
C[C@@H]1CCCCO[C@@H](CN(C)C(=O)c2ccccc2)[C@@H](C)CN([C@@H](C)CO)C(=O)c2cc(N(C)C)ccc2O1	nt	nt	nt	nt	6.8	nt
SMILES	EBV LMP1 NFkB	HSF-1 act	HSF1 inhib	TROY NFkB inh	LGR2 antag	TWEAK-Fn14 inh
COc1ccccc1NC(=O)N[C@@H]1CC[C@@H](CC(=O)N[C@@H](C)c2ccccc2)O[C@@H]1CO	nt	nt	nt	nt	16.1	nt
CCOc1ccc2c(c1)C(C)=CC(C)(C)N2	-0.9	nt	nt	-3.7	12.1	34.5
CCOC(=O)CSc1nc2ccccc2c(=O)n1NC(=O)c1ccccc1	-7.9	-23.7	2.7	-5.3	nt	12.6
CN(C(=O)OC(C)(C)C)c1ccc(-c2nc3ccccc3s2)cc1	80.8*	-94.3	-93.2*	89.0*	99.1*	103.5*
CCCc1nc(SCC(=O)Nc2cc(C)on2)c2ccccc2n1	1.3	105.5*	54.2	8.8	nt	23.3
O=C(C[C@@H]1CC[C@H]2[C@@H](COC[C@@H](O)CN2C(=O)Nc2cccc(Cl)c2)O1)NCC1CCCCC1	nt	nt	nt	nt	-4.8	nt
O=C(C[C@@H]1C[C@H]2c3cc(NC(=O)c4cccnc4)ccc3O[C@H]2[C@@H](CO)O1)NCc1ccccc1F	nt	nt	nt	nt	-11.8	nt
CC(C)CC(=O)Nc1ccc(N2CCOCC2)cc1	-0.1	98.2*	46.2	-26.1	0.6	1.4
COc1ccc(CCNc2oc(COc3ccccc3F)nc2C#N)cc1OC	10.4	nt	nt	26.2	nt	2.5
O=C1c2c(O)ccc(O)c2C(=O)c2c(NCCNCCO)ccc(NCCNCCO)c21	66.7*	nt	nt	78.1*!	101.7*	93.4*!
Nc1nccc(-c2cc(-c3ccc(Cl)cc3Cl)no2)n1	-6.4	44.0	27.5	25.7	59.6*	78.4*
Cc1ccc(NC(=O)NNS(=O)(=O)c2ccc(Br)cc2)cc1	66.4*	-11.6	3.5	0.3	nt	-6.2
NS(=O)(=O)c1ccc(CCNc2ccn3nc(-c4ccccc4)cc3n2)cc1	nt	nt	nt	-17.3	-15.2	5.9
Cc1cc(C(=O)C(C)OC(=O)c2ccc(NC(=O)CC#N)cc2)c(C)n1-c1ccccc1 (stereo unspecified)	14.6	-30.2	-23.0	44.7	12.4	64.0*
CC(C)(C)c1ccc(-n2nc(C(N)=O)c(O)cc2=O)cc1	-0.4	-9.2	4.0	9.5	-9.7	6.0
